Experimental data as given in PubChem BioAssay AID1508600 (Functional Genomics Laboratory (NCATS/FGL), 2020).
Screen size: about 53,000 sequences; about 3,700 (7%) were called active.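 How the source made its calls: active means gene knockdowns whose robust z-score for IL-1 alpha signal is at least 2 or at most -2, so actives lie on both sides; inactive means the rest.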 The sample as a whole holds a higher share of actives than the screen did.

Assay: Components of the Cytosolic LPS Sensing Pathway: Gene Identification via Genome-wide siRNA Screen;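 further: robust z of the log signal after scaling to non-targeting control siRNA wells of the plate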
Conditions: RAW264.7 macrophages, IL-1a HTRF, actives lie on both sides, screened at 100 nM (by protocol), cells primed 5 h with Pam3CSK4 first
In short: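 Three distinct siRNAs per gene were tested singly at 100 nM in RAW264.7 macrophages. Following Pam3CSK4 priming and 24 hour LipidA transfection, IL-1a secretion was read by HTRF.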

z-score, inactive:
GGAAAACAAGACUUCAAUCTT against Gypa 0.369
GGCCGUGUUAUCCAGAUUGTT against Prkcd 1.43
CGAGCAAUGUUAAAAAUGATT against Slain2 -0.993
GGCAAAAGCACUGAAGAGATT against Ar -0.63
GCUGACUCCGUGUUUUUAATT against Arhgef18 -0.539
GGAAUUUUGCCAGCAAAUGTT against Edaradd 0.624
GGCAAUGGUUCAGCAGUGGTT against Eef1e1 -0.564
GCCCUCAGGUGGUUCUUAATT against Heatr3 0.443
GCUAGGUAUCUAAGGAUAUTT against Fig4 -0.579
GGUCACUAUCUCUGAUUUCTT against Bpifb2 -1.38
CCUGUUGUAUUGUUUAGCGTT against Ago2 -0.402
GGAGAAUCAUGUGAGCCUGTT against Tph1 -0.0851
GGCAGAACCCUUUGAUGACTT against Fos -0.0931
GGCUCUCAACUAAAGCAGCTT against Snu13 -1.18
AGGACUAGGGAUCCUAAUUTT against Ubl5 -0.74
GAGACUAAUAUAGUGAAUGTT against Foxj1 -0.314
GGGUCAGAUGGUACCAAGATT against Adamts18 0.0174
CGUUUUACCACCGUGUGCUTT against Gfra1 -0.284
GGUCAGAGUGCCUCUUGAATT against Slc7a5 -0.8
GCUGCCUAUGGCUUCUUCCTT against Tmem160 -1.37
GCAAACGACGAAAGUCCAATT against Usp49 -1.63
GCCAGUGCAUGAAAGAUAUTT against Kansl1l -0.772
GCCUCAAUUGUUUACUUAUTT against Edn2 0.404
GGAAAAAGGAGGGUUUAGCTT against Tm4sf5 0.418
CGGCCGUCAGCUUCUUUUATT against Olfr283 -0.204
CAUUGUCAUUCUAGUUGCATT against Olfr1251 0.64
GGGAUUUUCAGGGAGAUUUTT against Plekho1 1.46
GGAAUAUCCAGUAUUGAUUTT against Cd180 -0.396
GCUGUUGGUUUCUACUCACTT against Adam21 -0.0536
GGCAAUCUACUCAUUGUUGTT against Olfr1239 -0.719
GCUAGGUGUUUGAAGCCUCTT against Mixl1 -0.834
GCCAUCACAAUUCUAAUCCTT against Vmn2r123 -1.54
CCGCCAGACCUUCAUUACCTT against Chia1 -0.515
GGUGUUCUUGAAGUUUAUATT against Zfp157 0.579
GGACAAAGAGGAAUGGAUATT against Tank -1.19
GCAGGCUCUGCAUGAAGCATT against Alpl -0.213
GGAAUGCAUGCUAAUUCAGTT against Thsd1 1.1
GCCAUUACCCGGUAUAUGATT against Sesn1 -1.96
GGGACAUGUUUUGAUAAAGTT against Yy1 -0.591
GGAAAUUGUCUUUGGCUUUTT against Otop1 -0.0923
GCAAUAGCAGCAACUCUUATT against Dbpht1 -0.369
GGUGUUAAGUCACAAAAUGTT against Meis2 1.59
GGUAGAGCGCAAGAAGGCATT against Nol12 1.23
GGUUUUUGCUGAGUCUUGCTT against Olfr299 0.00611
GCACUGUUCGUUUUUGUUUTT against Astn1 0.275
GGAUUAGGAAAGAGAGAACTT against 4930519G04Rik -1.43
GGUCCAAUUUUAUAACAGUTT against Dmtf1 0.359
GGAAACCAACUUCAGCCUGTT against Gfra1 -0.0125
GCCUCUUAAUUUUAAGCUGTT against Gpr82 -0.505
CGGUAUCUACAUCAUAAACTT against Rpsa 0.172
CCCUGUUGAUGAACAAAUCTT against Ddt -0.262
GCAUGCGCCCUAAAGGAAATT against Zmynd15 0.687
GGGAGUUAUGUUGGUAUCATT against 1700029F12Rik -1.38
GGACCAGCUGGACAAAAGATT against Zbtb18 0.131
GGAUUUGGAGUAGAUCAAUTT against Tial1 0.638
GGUAGCAAAUCCAACAAGATT against Slamf1 0.226
CCACGCUACAUGCAAUGGCTT against Itpka 0.0149
CCUUAUGAGUCUUACGACUTT against Zfp326 1.15
GGACCUAAUCCAUAAGGUCTT against Pcyox1l -0.379
CGACGAAGAUAUUUACAGUTT against Vav1 0.504
GGCUUAACAGAGAAACACCTT against Lrrc49 0.563
GGUGCAGUUCAGCAACAAGTT against Mat2b -1.65
GGACCUUGUACCCAUUCCUTT against Prr5 1.01
GCAUAAUUCUAAAGACGGGTT against Zfp143 -0.1
GCGCGAUAGAUUUUGUUUATT against Ier5l -0.427
GGGAAGGCACACCAUAGAATT against Zfp369 1.11
GGGCUAUUGCAUCUUUUAATT against Olfr711 -0.0884
GAUGCUAGUGAACCUCAUGTT against Olfr1020 -0.765
GGUGAUAAAGCUAUGUAUUTT against Ccn2 0.147
GGCCAGACACUACAGGUAATT against Aldh16a1 0.0594
CCUUGGGACAAGCAUAUAUTT against Psg25 0.901
GGACGUGAAGUGAAGUCAUTT against 1810009N02Rik -0.626
GGGCUUUCCUCAAGGUAGUTT against Olfr62 -1.39
GGAAUGACUUUUGAGACAGTT against Cyp1a1 -0.732
GGAACAUUCUAGAAUCUGUTT against Rps6kb2 0.986
GGAUUAGUGCAGGAAUCAATT against Rel 0.922
GGAAAACUUUAGCUACAAATT against Ppp4r4 -0.231
GCUGGAUUCUGGUAAAUGGTT against Eif5a -0.836
GUUUUUGCUAUGGCUCGUATT against H3c1 0.92
GGUGUCAUUCACAAAAACUTT against Csnk1g1 -1.09
CCCAAUAUGUUAGACCCUGTT against Slc16a8 0.448
GGCACACAAUUUUCACUGATT against Pcdhb9 0.315
UACUAGCAGAUUAACCACCTT against H2bc4 -0.192
GGUGCAAGUUUUUCAGUCUTT against Castor2 0.411
GCAGAAAAACCUGUGAAAATT against Pcnp 1.57
GGUGUACUGAUUUUGAAGATT against Msh3 0.858
GGAGAAGCAAACUGCACCUTT against Cacng6 1.08
GGACAAAGAGAAUGAUGGATT against Cdc25b -1.68
CCGUUUUUGUGGUUCAGUGTT against Plxdc1 0.0355

z-score, active:
CGGGCUGAAUGUGUUUGUGTT against Slc10a4 2.62
CGAGAUUAUCAGUCAAUUGTT against Tex24 2.02
GCUCGAGGACUAUAUGAAUTT against Xrcc1 2.03
GGAGUUGAGGUGAUUAUCUTT against Olfr1222 -2.33
GCAUACAAAUGCACAUUGATT against Lsg1 2.69
GCAGACAAAGAUCCUAUGCTT against Atp2b3 -2.27
GGUCGAACUUCUGUGCCAUTT against Slc39a8 2.39
GGAGACUGUGGAUUUAAUUTT against Sult1a1 2.07
GCUACAAUUGGCCUUAUCUTT against Stpg2 -3.03
GGUUAGAGGAAAGGUUUAUTT against Htr1f 5.07
GGCUGCUGAAGCAAAUAAGTT against Ankrd17 3.38
CCUAUGCAUCCCUGACUACTT against Tmem126b 5.07
GCCCGUAUAGGUAUUGGUCTT against Mpg 2.06
GCUGGAUUAUUUGAGAGUCTT against Trim62 2.17
GCAGUACCGAGCAGCAGAATT against Acad10 -2.41
GUCAUGGUAGGGAUUUACATT against Taar4 -2.83
GCCCUAAAUCCUUUUAUUATT against Trpc7 2.78
GCUAUAUGUACCCUAGCCATT against H2aj 2.26
GGAAGACCCUAAUCUAGUCTT against Cox5b 2.1
